SRC3 inh = human NCOA3 inhibition. Q9Y6Q9. AID 588352. HEK293 GAL4-SRC3 luciferase reporter, luminescence. inhibition, % at 3.6 µM. 0.17% of 360,000 active;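 active means inhibition above a per-campaign cutoff, the mean of all compounds plus 3 SD, cut at about 60% in these data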;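 further: higher means less SRC3-driven luciferase light from the GAL4 reporter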
LRH-1 inv ag = inverse agonists of human LRH-1 (NR5A2); O00482; HEK293T StAR-luciferase reporter, LRH-1 transfected, 24 h; inhibition, % at 3.6 µM; 0.13% of 360,000 active; AID 602396;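 active means inhibition above the mean inhibition of all tested compounds plus 3 SD, cut at about 73% in these data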
NCOA2 inhibitor = human SRC2 (NCOA2) inhibition | Q15596 | HEK293 GAL4-SRC2 luciferase reporter, luminescence | inhibition, % at 9 µM | 0.17% of 370,000 active | AID 651957;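 active means inhibition above the mean inhibition of all tested compounds plus 3 SD, set per campaign, cut at about 52% in these data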
COUP-TFII inh = inhibitors of human COUP-TFII (NR2F2); P24468; HEK293T NGFI-A luciferase reporter, luminescence; inhibition, % at 8.6 µM; 0.7% of 370,000 active;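 active means inhibition above a per-plate cutoff, mean inhibition of test wells between control levels plus 3 SD, cut at about 38% in these data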;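 further: cells cotransfected with COUP-TFII expression vector driving the NGFI-A reporter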
Target sequence (P24468 whole entry, looked up): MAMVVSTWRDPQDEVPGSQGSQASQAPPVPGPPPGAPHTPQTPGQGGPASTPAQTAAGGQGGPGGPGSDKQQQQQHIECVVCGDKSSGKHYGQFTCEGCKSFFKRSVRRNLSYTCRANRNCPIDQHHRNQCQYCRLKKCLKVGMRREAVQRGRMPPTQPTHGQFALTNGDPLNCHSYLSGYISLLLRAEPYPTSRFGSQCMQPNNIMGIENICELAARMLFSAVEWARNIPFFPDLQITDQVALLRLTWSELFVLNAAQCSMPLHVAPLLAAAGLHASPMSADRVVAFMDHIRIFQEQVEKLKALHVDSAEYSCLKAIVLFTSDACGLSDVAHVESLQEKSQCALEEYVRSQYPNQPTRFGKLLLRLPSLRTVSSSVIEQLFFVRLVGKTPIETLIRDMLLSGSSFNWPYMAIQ
NCOA1 inh = inhibits human SRC1 coactivator. Q15788. HEK293 GAL4-SRC1 luciferase reporter, luminescence. inhibition, % at 3.6 µM. 0.12% of 360,000 active;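 active means inhibition above the campaign mean plus 3 SD, with each screening campaign given its own cutoff, cut at about 60% in these data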
Gli-Sufu antag = Gli-Sufu pathway antagonism; Sufu-KO-LIGHT fibroblasts, Gli luciferase reporter luminescence; 0.74% of 340,000 active; inhibition, % at 5 µM;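 active means inhibition above about 55%, limit read from the data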
Gli antag conf = confirmation of Gli-SUFU pathway antagonists. AID 602428. Sufu-KO-LIGHT cells, Gli luciferase reporter, luminescence. 40% of 2,500 active. inhibition, % at 5 µM. shares compounds with Gli-Sufu antag;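 active means mean inhibition at 5 µM reaching about 45%, limit read from the data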
Gli cytotox = counter-screen for Gli-SUFU antagonists: cytotoxicity; shares compounds with Gli-Sufu antag; Sufu-KO-LIGHT cells cytotoxicity, ATP luminescence; cytotoxicity, % at 5 µM; 32% of 2,500 active;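 active means mean cytotoxicity at 5 µM above about 25%, limit read from the data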;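 further: cells exposed to compound overnight for roughly 16 to 18 hours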
Wnt3a counter = inhibits Wnt3a reporter, counter-screen for Gli-SUFU antagonists. inhibition, % at 6.25 µM. 20% of 2,500 active. shares compounds with Gli-Sufu antag. Wnt-LIGHT cells, Wnt3a-driven luciferase reporter, luminescence. AID 651995;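 active means mean inhibition above about 25%, limit read from the data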
VP16 Luc counter = counter-screen for COUP-TFII antagonists: inhibitors of VP16; shares compounds with COUP-TFII inh; HEK293 Gal4-VP16 luciferase reporter, luminescence; inhibition, % at 8.5 µM; 25% of 2,500 active; AID 687007; in the data active means inhibition above about 13%
NR2F2 inh conf = COUP-TFII (NR2F2) inhibition, confirmation assay; shares compounds with COUP-TFII inh; HEK293 NGFI-A luciferase reporter, luminescence; inhibition, % at 8.5 µM; 45% of 2,500 active;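 active means mean inhibition over three repeats above a set limit taken from the earlier primary screen, cut at about 38% in these data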
Of the large screens only hits and unclear results are named; the others gave an inactive call (follow-up assays come after a bar, where shown); ! = repeats disagree. A selection: hits, their analogues and other compounds. The true share with any hit is near 1.3%.

Cc1ccc2c(c1)[nH]c1c(N3CCN(Cc4ccccc4)CC3)ncnc12	COUP-TFII inh 67, Gli-Sufu antag 68 | Gli antag conf 63 | Gli cytotox 30 | Wnt3a counter inactive | VP16 Luc counter inactive | NR2F2 inh conf 40
COC(=O)[C@]12C[C@H](CC(=O)NCc3cccc4ccccc34)C(=O)N(Cc3ccccc3)C1=C[C@H](C(C)(C)C)O[C@@H]2C	none (no result: SRC3 inh, LRH-1 inv ag, NCOA1 inh, Gli-Sufu antag)
COc1ccc(/C=C2\SC(=S)N(CCC(=O)Nc3ccccc3C(=O)O)C2=O)cc1	none
OCCN(CCO)CC(O)COc1ccc(Br)cc1 (stereo unspecified)	none
CC(C)(C)OC(=O)N1CCC(N[C@@H](Cc2ccccc2)C(=O)NCCc2c[nH]c3ccccc23)(C(=O)NC2CCCCC2)CC1	none (no result: SRC3 inh, LRH-1 inv ag, NCOA2 inhibitor, NCOA1 inh, Gli-Sufu antag)
O=C(COC(=O)c1cc(Cl)nc2ccccc12)c1ccc(Cl)cc1	none | Gli antag conf inactive | Gli cytotox inactive | Wnt3a counter inactive
CN(C(=O)c1ccc(NC(=O)Cc2cccc(NC(=O)C3CCCN(C(=O)CCc4ccccc4)C3)c2)cc1)C1CCCC1 (stereo unspecified)	none
CCOc1ccc(-c2c[n+]3c(n2-c2ccccc2)CCCCC3)cc1	COUP-TFII inh 56, Gli-Sufu antag 88 | Gli antag conf 88 | Gli cytotox 39 | Wnt3a counter inactive | VP16 Luc counter inactive | NR2F2 inh conf 44
COc1ccc(CNc2ncnc3sccc23)cc1OC	COUP-TFII inh 48 | VP16 Luc counter inactive | NR2F2 inh conf inactive
Cc1ccc(NC(=O)c2cccc3c2-c2ccccc2C3=O)c(C)c1	none (no result: SRC3 inh, LRH-1 inv ag, NCOA1 inh, Gli-Sufu antag)
Fc1ccc(CC2CCN(c3ncnc4sccc34)CC2)cc1	COUP-TFII inh 74 (no result: SRC3 inh, LRH-1 inv ag, NCOA2 inhibitor, NCOA1 inh, Gli-Sufu antag) | VP16 Luc counter inactive | NR2F2 inh conf 54
Cc1ccc(/C=C2\SC(=S)N(CCCC(=O)NNC(=O)c3ccccc3O)C2=O)cc1	NCOA2 inhibitor 88, COUP-TFII inh 70, Gli-Sufu antag 60 | Gli antag conf 59 | Gli cytotox inactive | Wnt3a counter 100 | VP16 Luc counter 23 | NR2F2 inh conf 39
Cc1ncoc1C(=O)NC1CCCc2c1cnn2-c1ccc(C(C)(C)C)cc1 (stereo unspecified)	COUP-TFII inh 60 | Gli antag conf 45 | Gli cytotox inactive | Wnt3a counter inactive | VP16 Luc counter inactive | NR2F2 inh conf 65
CCOC(=O)CSc1ncc(OC)c(=O)[nH]1	none
CCNC(=O)C1(C)CCCN(C(=O)c2ccc3c(c2)C(C)(C)CCC3(C)C)C1 (stereo unspecified)	COUP-TFII inh 38.9 (no result: Gli-Sufu antag) | VP16 Luc counter inactive | NR2F2 inh conf inactive
Cc1nn(-c2ccc(NC(=O)c3ccncc3)cc2)c(C)c1Cl	COUP-TFII inh 67, Gli-Sufu antag 56 | Gli antag conf 45 | Gli cytotox inactive | Wnt3a counter inactive | VP16 Luc counter inactive | NR2F2 inh conf 58
CCCCC[n+]1cccc2c3ccccc3ccc21	LRH-1 inv ag 78, COUP-TFII inh 64, Gli-Sufu antag 74 | Gli antag conf 85 | Gli cytotox 27 | Wnt3a counter 33 | VP16 Luc counter 16 | NR2F2 inh conf 60
COc1ccc(NC(=O)c2ccc(CNS(=O)(=O)c3cccc(OC)c3)cc2)cc1	none
COC(=O)[C@H](C(C)C)N(CCc1cn(CC2CCCCC2)nn1)S(=O)(=O)c1ccccc1Br	none (no result: SRC3 inh, LRH-1 inv ag, NCOA1 inh, Gli-Sufu antag)
COc1ccc2cc3[n+](cc2c1OC)CCc1cc2c(cc1-3)OCO2	COUP-TFII inh 53, Gli-Sufu antag 61 | VP16 Luc counter 14! | NR2F2 inh conf 54!
O=C(Nc1cccc(S(=O)(=O)NC2=NCCCCC2)c1)c1ccc(Cl)cc1	COUP-TFII inh 43.2 | VP16 Luc counter inactive | NR2F2 inh conf inactive
COc1ccc(CN(C)C(=O)c2ccc(OCC(=O)Nc3cccc(C(F)(F)F)c3)c(OC)c2)c(OC)c1	COUP-TFII inh 70.9 | VP16 Luc counter inactive | NR2F2 inh conf 58.7
Cc1ccc(-c2c(C(=O)NC3CCCC3)oc(=O)c3ccccc23)cc1	none (no result: SRC3 inh, LRH-1 inv ag, NCOA1 inh, Gli-Sufu antag)
Cc1cc(N2CCCCC2)nc(NCc2ccccc2)n1	none | Gli antag conf inactive | Gli cytotox inactive | Wnt3a counter inactive
COc1cccc(NC(=S)N(Cc2cccc(Br)c2)CC2CCC(C(=O)O)CC2)c1 (stereo unspecified)	COUP-TFII inh 39.1 | VP16 Luc counter inactive | NR2F2 inh conf inactive
Cc1cnc(NC(=O)c2ccc3c(c2)OCCO3)s1	NCOA2 inhibitor 67, COUP-TFII inh 46 | VP16 Luc counter inactive | NR2F2 inh conf inactive
O=C(NC1CCN(Cc2ccccc2)CC1)c1ccc2c(c1)[nH]c(=O)n2Cc1ccc(F)cc1	COUP-TFII inh 64 | Gli antag conf inactive | Gli cytotox inactive | Wnt3a counter inactive | VP16 Luc counter inactive | NR2F2 inh conf inactive
COc1cc(F)ccc1CN1CCC(C(=O)Nc2ccc(Oc3ccccc3)nc2)CC1	COUP-TFII inh 40 | VP16 Luc counter inactive | NR2F2 inh conf inactive
CCC[C@H]1[C@@H](OC(=O)NC2CCCCC2)CC[C@@]23CCCN2C(=O)CCC[C@@H]13	none (no result: SRC3 inh, LRH-1 inv ag, NCOA2 inhibitor, NCOA1 inh, Gli-Sufu antag)
O=C1/C(=C/c2ccccc2)CN(C(=O)CCN2CCOCC2)C/C1=C\c1ccccc1	COUP-TFII inh 57 | VP16 Luc counter 35 | NR2F2 inh conf inactive
COc1ccc(-c2cc(C(=O)N(C3CCCCC3)C3CCCCC3)no2)cc1	none (no result: SRC3 inh, LRH-1 inv ag, NCOA1 inh, Gli-Sufu antag)
Cc1nnsc1C(=O)NC1CCCc2c1cnn2-c1ccccc1F (stereo unspecified)	COUP-TFII inh 45 | Gli antag conf 45 | Gli cytotox inactive | Wnt3a counter 29 | VP16 Luc counter inactive | NR2F2 inh conf 45
CC1Cc2cc(-c3csc(NC(=O)Cc4ccccc4)n3)ccc2N1S(C)(=O)=O (stereo unspecified)	COUP-TFII inh 75 | VP16 Luc counter inactive | NR2F2 inh conf 49
Cn1c(=O)c2[nH]c(CCCCCCCCc3nc4ccccc4[nH]3)nc2n(C)c1=O	COUP-TFII inh 69, Gli-Sufu antag 57 | Gli antag conf 66 | Gli cytotox 28 | Wnt3a counter inactive | VP16 Luc counter inactive | NR2F2 inh conf 58
CCCC(=O)OC12CCCN(C1)/C(=C/c1ccc(Cl)cc1)C2 (stereo unspecified)	none (no result: SRC3 inh, LRH-1 inv ag, NCOA1 inh, Gli-Sufu antag)
CC(=O)Nc1ccc(SCC(=O)c2cc(C)n(-c3ccccc3)c2C)cc1	COUP-TFII inh 54 | Gli antag conf 70 | Gli cytotox inactive | Wnt3a counter 77 | VP16 Luc counter 23 | NR2F2 inh conf 40

Screening data deposited in PubChem by several laboratories.
